Growth data for 38 compounds are collected here from PubChem BioAssay (NCI).

Each structure is given as a SMILES string. Compounds without any hit were thinned out: in the full panel of roughly 83,000, 20% have a hit.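 Each cell line was grown in a 96-well plate and treated with one concentration of compound for 48 hours. Values below 10 were considered active.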 Unmarked numbers belong to inactive results. Active and inactive are the calls of the source.

This assay relates to KM12 colon. The assay is described as follows: NCI-60 one-dose screen, 48 h (100 = growth as untreated, 0 = no growth, -100 = all killed). As to conditions: 10 µM unless noted.
Consider `Cc1nn(-c2ccccc2)c(Cl)c1/C=C(/NC(=O)c1ccccc1)c1nc2ccccc2[nH]1`, for which the growth is 107%. To `Cc1ccc(-c2c(-c3ccccc3)c(=O)oc3ccc(C)cc23)cc1` belongs 92%.

As for `CC1(c2ccccc2)NC(=O)N(NC(=O)CSc2nc(-c3cccs3)nc3ccccc23)C1=O` (stereo not drawn), the growth was 103%. To `C(=N\Nc1ncc(-c2cc3cc4c(cc3o2)OCO4)s1)/c1ccco1` belongs 15.8%. Turning to `O=C1/C(=C\c2cccnc2)SC(=S)N1CCc1ccc(O)cc1`, the growth is -3.09% (active).

In the case of `CC1(C)CC[C@]2(C(=O)N3CCOCC3)CC[C@]3(C)C(=CC[C@@H]4[C@@]5(C)CC[C@H](OC(=O)c6cccnc6)C(C)(C)[C@@H]5CC[C@]43C)[C@@H]2C1`, the growth was 53.5%. To `COC(=O)[C@]12CC[C@@H](C)[C@H](C)[C@@H]1C1=CC[C@@H]3[C@@]4(C)C(C=O)=C[C@@](C)(COC(=O)c5ccco5)[C@@H]4C(=O)C[C@@]3(C)[C@]1(C)CC2` belongs 23.1%; to `O=C(COc1ccc(/C=C2\Oc3ccccc3C2=O)cc1)Nc1nc2c(s1)CCCC2`, -75% (active); to `Cn1cc(-c2csc(-c3ccccc3)n2)c2cccnc21`, -68.6% [100 µM] (active). To `CCOP(=O)(OCC)C1CP(=O)(c2ccccc2)CC(C)=C1Cl` (stereo not drawn) belongs 109%. As to `S=C(Cc1ccc2c(c1)CCCC2)N1CCOCC1`, the growth was 106%. To `CN1C(=O)N(C)C2C1NN=c1s/c(=C\c3ccccc3)c(=O)n12` (stereo not drawn) belongs 23.3%.

Consider `Cc1ccc(C(=O)CSc2nc(-c3ccc(Br)cc3)c(C#N)c(=O)[nH]2)cc1`, for which the growth was 97.4%. To `O=C1N=c2cc3c(cc2=C/C1=C/c1sc(=S)n(CCc2ccc(O)cc2)c1O)OCCO3` belongs 52.5%. To `COc1ccc(CN2C(=O)C(Cl)=C(Nc3cccc(C(F)(F)F)c3)C2=O)cc1` belongs 70.2%; to `O=C1C=C[C@]2(C[C@@H](c3cccc(C(F)(F)F)c3)O[C@@H](c3cccc(C(F)(F)F)c3)O2)O1`, 6.02% (active); to `Clc1cc(Cl)cc(Nc2ccc3cc(OCCCN4CCOCC4)ccc3n2)c1`, 8.59% (active). To `CC(=O)OC1CCC2(C)C(=CC3C4CCC(=O)C4(C)CCC32)C1` (stereo not drawn) belongs 107%; to `COc1cc(C2NC(=O)c3ccccc3N2)ccc1OCCCCCOc1c(OC)cc(C2=NOC(c3cc(OC)c(OC)c(OC)c3)C2)cc1OC` (stereo not drawn), 91.2%; to `O=C(N/N=C/c1ccncc1)c1ccc(C(F)(F)F)nc1Nc1cccc(C(F)(F)F)c1`, 20.9%. As to `C[C@@]1(CCC#N)[C@H]2CC[C@@H]3[C@H]4[C@H](C(=O)/C=C/c5cccnc5)CC[C@]4(C#N)CC[C@@]3(C)[C@]2(C)CC[C@H]1C(=O)/C=C/c1cccnc1`, the growth was 36%.

Regarding `Cc1ccc(NCCN(C)C)c2c(=O)c3ccccc3sc12`, the growth is 23.3%. To `COc1ccccc1NC(=O)N/C(N)=N/c1nc2ccccc2s1` belongs 10.4%.

For `COC(=O)CCC1=C(C)C2=NC1=CC1=NC(=CC3=NC(=Cc4[nH]c(/c(=C(/C)O)c4C)=C2)C(C(C)=O)=C3C)C(C)=C1CCC(=O)OC`, the growth is 104%.

Take `Oc1ccc(CN2CCC(N3CCOCC3)CC2)c2cccnc12`: the growth is 20.9%. To `C#Cc1cccc(NC(=O)c2ccc(NC(=O)CCl)cc2)c1` belongs 37.9% [8.25 µM]. To `Cc1c(C(=O)NC(Cc2ccccc2)C(O)C(=O)NCc2ccc(F)cc2)[nH]c2ccccc2c1=O` (stereo not drawn) belongs 102%. To `Cc1ccc2nc(NC(=O)CSc3nc(Nc4ccc([N+](=O)[O-])cc4)c(C#N)c(-c4ccccc4)n3)sc2c1` belongs 101%; to `CCN1C(=O)N(CC)C2Nn3c(s/c(=C4\C(=O)N(C)c5ccccc54)c3=O)=NC21` (stereo not drawn), 29.8%. For the compound `C=CCSc1nc2ccccc2cc1/C=N/O`, the growth was 89.5%. To `C=C(C)[C@@H]1CC[C@]2(C)[C@H](CC=C3[C@@H]4CC(C)(C)CC[C@]4(C(N)=O)CC[C@]32C)[C@@]1(C)CCC#N` belongs 20.7%; to `CCOC(=O)C/C(C)=N\NC(=O)c1ccncc1`, 107%. As to `O=C(/C=C/c1ccc(Cl)nc1)c1ccc(Cl)cc1Cl`, the growth is 76.5%. To `COC(=O)[C@]12CC[C@@H](C)[C@H](C)[C@@H]1C1=CC[C@@H]3[C@@]4(C)C(C=O)=C[C@@](C)(COC(=O)c5ccco5)C4=CC[C@@]3(C)[C@]1(C)CC2` belongs 8.54% (active); to `CC(C)(C)C(CCc1ccc(Cl)cc1)N1CCN(C2CCCCC2)CC1` (stereo not drawn), 36.8%; to `O=C(Nc1ccc(-n2cc(-c3ccncc3)c(-c3ccc(Cl)c(O)c3)n2)cc1)N1CCOCC1`, 100%.

As to `COc1nc(N(C)O)nc(N(C)O)n1`, the growth was 24.5%. To `O=c1[nH]ccc2nc(N3CCC(O)CC3)nc(Nc3ccc(N4CCOCC4)cc3)c12` belongs 8.57% (active).
